DAX1 inh-1 – inhibitors of DAX1 repression of SF-1 activated StAR promoter. actives 1.1% (n = 370,000). HEK293T StAR-luciferase reporter, SF-1/DAX-1 repression relief. inhibition, % at 6.8 µM;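 active = inhibition above the mean over all tested compounds plus 3 SD, cut at about 3.6% in these data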;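 also: 0% = DAX-1 cells with DMSO and 100% = cells lacking DAX-1 with DMSO; higher inhibition means more luminescence from relief of DAX-1 repression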
hcDAF12 agonist – H. contortus DAF-12 activation, primary screen; actives 1.4% (n = 370,000); HEK293 hcDAF-12 lit1-tk-luc reporter, luminescence; 0% DMSO, 100% Δ7-dafachronic acid; AID 652067; activation, % at 6.8 µM;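 active = activation above the mean of all tested compounds plus 3 SD, cut at about 5.5% in these data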;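 also: 100% = response to 3 µM Δ7-dafachronic acid high control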
hgDAF12 agonist – agonists of H. glycines DAF-12 nuclear receptor. activation, % at 6.8 µM. AID 687014. actives 1.8% (n = 370,000). HEK293 GAL4-hgDAF12 UAS-luciferase reporter, agonist luminescence; normalized to butyrate control;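 active = activation above a cutoff set at the mean of all screened compounds plus 3 SD, cut at about 10% in these data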;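 also: 0% = DMSO wells and 100% = sodium butyrate wells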
ssDAF12 agonist – S. stercoralis DAF-12 activation, primary screen | HEK293 ssDAF-12/GRIP1 lit1-tk-luc reporter, luminescence; % of 3 µM dafachronic acid response | activation, % at 6.8 µM | actives 1% (n = 370,000) | AID 652126;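 active = activation above the mean over all tested compounds plus 3 SD, cut at about 0.9% in these data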;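 also: 0% = DMSO-only wells and 100% = 3 µM delta7-dafachronic acid wells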
DAX1 inh-2 – NR0B1 (DAX1) inhibition. P51843. HEK293 Gal4-DAX1 luciferase reporter, luminescence. inhibition, % at 6.75 µM. actives 0.99% (n = 340,000);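 active = inhibition above the mean over all tested compounds plus 3 SD, cut at about 4.2% in these data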;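 also: 0% = DAX1-transfected cells with DMSO and 100% = empty-vector control cells with DMSO; inhibition shows as a rise in luminescence from relieved DAX1 repression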
Target sequence (P51843 207-470 limits assumed): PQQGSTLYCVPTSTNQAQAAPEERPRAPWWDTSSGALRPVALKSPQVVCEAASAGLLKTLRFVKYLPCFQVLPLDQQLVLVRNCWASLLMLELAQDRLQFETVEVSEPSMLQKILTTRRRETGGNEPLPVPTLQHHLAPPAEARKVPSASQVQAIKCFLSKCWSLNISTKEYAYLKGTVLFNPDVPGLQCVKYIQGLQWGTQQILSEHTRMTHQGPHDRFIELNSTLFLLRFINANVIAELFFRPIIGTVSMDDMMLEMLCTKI
DAX1 inh confirm – confirmation of human DAX1 (NR0B1) inhibitors. actives 87% (n = 2,400). inhibition, % at 6.8 µM. HEK293T StAR-promoter luciferase reporter, SF-1/DAX-1 repression. shares compounds with DAX1 inh-1;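 active = inhibition above the average of every tested compound plus 3 SD, cut at about 3.8% in these data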;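 also: 0% = DAX-1 cells with DMSO and 100% = no DAX-1 control cells with DMSO; active compounds raise luminescence by relieving repression of the StAR reporter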
Target sequence (P51843 whole entry, looked up): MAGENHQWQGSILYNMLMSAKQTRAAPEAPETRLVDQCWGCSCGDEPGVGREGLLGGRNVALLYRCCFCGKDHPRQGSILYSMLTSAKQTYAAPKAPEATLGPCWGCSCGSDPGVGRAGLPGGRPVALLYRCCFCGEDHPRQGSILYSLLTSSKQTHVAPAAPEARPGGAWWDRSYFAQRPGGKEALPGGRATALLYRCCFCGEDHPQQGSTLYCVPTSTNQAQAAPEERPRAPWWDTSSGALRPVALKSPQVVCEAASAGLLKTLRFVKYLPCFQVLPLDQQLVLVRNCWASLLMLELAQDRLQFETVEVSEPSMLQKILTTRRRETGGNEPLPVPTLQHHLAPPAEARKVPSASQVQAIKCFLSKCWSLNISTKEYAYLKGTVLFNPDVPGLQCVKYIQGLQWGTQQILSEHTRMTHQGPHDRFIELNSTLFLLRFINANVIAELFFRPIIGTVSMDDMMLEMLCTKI
SF1 AF2mut Luc – nonselective inhibitor or artifact in SF-1 mutant DAX1 counter-screen; inhibition, % at 6.8 µM; actives 78% (n = 2,400); AID 652136; HEK293 StAR-luciferase, SF-1 AF2 mutant, luminescence; shares compounds with DAX1 inh-1;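 active = inhibition above the mean of all tested compounds plus 3 SD, cut at about 3% in these data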;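 also: 0% = DAX-1 transfected cells with DMSO and 100% = cells without DAX-1 with DMSO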
LXRb hcDAF ctr – LXR-beta agonism as hcDAF-12 counter-screen | shares compounds with hcDAF12 agonist | HEK293 Gal4-LXR tk-luc reporter, luminescence, 24 h; normalized: DMSO 0%, positive control 100% | activation, % at 6.8 µM | 3,400 tested, under 10 active | AID 743027;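 active = mean percent activation of the reporter above a cutoff set as the average over tested compounds plus their standard deviation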
hcDAF12 ag – confirmation of H. contortus DAF-12 agonists; shares compounds with hcDAF12 agonist; HEK293 hcDAF-12 lit1-tk-luc reporter, luminescence; % of Δ7-dafachronic acid response; activation, % at 6.8 µM; actives 61% (n = 3,400);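 active = mean activation across triplicate tests above the threshold derived from the earlier primary screen, cut at about 5.5% in these data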;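 also: 0% = DMSO only wells and 100% = 3 µM Δ7-dafachronic acid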
hgDAF12 ag – hgDAF-12 agonism, confirmation assay; AID 743050; actives 80% (n = 3,300); activation, % at 6.8 µM; HEK293 GAL4-hgDAF12 luciferase reporter, agonist mode; percent of butyrate response; shares compounds with hgDAF12 agonist;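 active = mean activation over triplicate wells above the hit cutoff derived from the earlier primary screen, cut at about 11% in these data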;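 also: 0% = DMSO low control and 100% = 2 mM sodium butyrate high control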
LXR ag 2 – counter-screen for DAF-12 agonists: agonists of human LXR-beta. activation, % at 6.8 µM. 3,300 tested, under 10 active. HEK293 Gal4-LXR luciferase reporter, 24 h. shares compounds with hgDAF12 agonist;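 active = mean activation of the triplicate above a set limit carried over from the primary screen, none filed active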
Starred values were filed as active, the others as inactive; . = not tested or not shown. Shown are actives, neighbours in structure and some others; about 4.1% of the full set was active somewhere.

SMILES	DAX1 inh-1	hcDAF12 agonist	hgDAF12 agonist	ssDAF12 agonist	DAX1 inh-2	DAX1 inh confirm	SF1 AF2mut Luc	hgDAF12 ag	LXR ag 2	others
CC1CCN(c2ccc(C(=O)O)cc2NS(=O)(=O)c2ccc(C(C)(C)C)cc2)CC1	-0.8	-1.8	-3.6	-0.5	.	.	.	.	.
NNc1nc(-c2ccccc2Cl)nc2ccccc12	-0.2	0.8	-1.0	-0.6	1.3	.	.	.	.
COc1ccc2nc(NC(=O)C3COc4ccccc4O3)sc2c1 (stereo not given)	5.6*	6.4*	18.7*	0.4	0.9	12.3*	7.6*	11.5*	0.6
Cc1cc(C)n2c(NC3CCCC3)c(-c3cc4ccccc4o3)nc2n1	5.3*	3.8	16.9*	1.2*	.	4.2*	2.2	7.7	0.3
Cc1ccccc1-c1ccc2c(c1)[C@@H]1C[C@H]3[C@@H](CN1CC2)[C@H](C)OC(c1ccccc1)N3C (stereo not given in full)	-0.4	-0.4	2.4	-1.4	.	.	.	.	.
O=C(c1cccc(C(F)(F)F)c1)N1CC[C@H]2[C@H](CCCN2Cc2ccc(F)cc2)C1	-0.2	0.4	0.4	-0.3	.	.	.	.	.
COc1ccc(CN(C(=O)c2cccs2)c2ccccc2)cc1	-0.9	0.8	-1.2	-1.6	-0.1	.	.	.	.
O=c1c2ccccc2oc2c1oc1ccccc12	6.6*	4.8	15.2*	0.1	2.6	7.3*	6.5*	12.9*	0.4
CC(C)N1CCC(=NNC(=O)c2cccs2)CC1	9.6*	6.1*	14.3*	1.5*	1.0	2.4	2.3	4.2	0.0
Cc1ccc(Cc2c(-c3ccc(C)cc3)nc3cc(C)ccn23)cc1	6.2*	1.9	17.8*	-0.2	2.1	2.0	0.5	3.5	0.3
CCCCCCCCN1CN2Cc3cc(OC)ccc3C2CS1(=O)=O (stereo not given)	-0.5	-0.4	-0.1	-0.6	.	.	.	.	.
O=[N+]([O-])c1ccc(COc2ccc(CN3CCCCC3)cc2)cc1	1.7	1.5	8.3	-0.9	0.2	.	.	.	.
O=C(/C=C/c1ccccc1Cl)Nc1cccc(O)c1	5.8*	10.3*	24.3*	0.2	-0.8	17.3*	10.7*	19.9*	1.2	LXRb hcDAF ctr=2.3;hcDAF12 ag=6.5*
COc1ccc2c(c1)C(NC(=O)C(F)(F)F)CC21CCCCC1 (stereo not given)	0.2	0.5	-1.2	-0.8	.	.	.	.	.
COC(=O)C1=C(C)N(Cc2ccccc2C(F)(F)F)C(=NCc2ccc(C(F)(F)F)cc2)NC1c1cccc(F)c1 (stereo not given)	0.5	0.9	-1.2	-0.9	.	.	.	.	.
O=C(NN=Cc1ccc2c(c1)CCN2)c1cccs1	6.7*	9.8*	22.3*	1.5*	5.6*	17.2*	7.0*	25.6*	1.1	LXRb hcDAF ctr=1.5;hcDAF12 ag=5.6*
Cc1cc(N/C=C/C(=O)c2ccc(Br)cc2)no1	0.9	2.0	3.8	-0.3	-0.3	.	.	.	.
N/C(=N\OC(=O)COc1ccc(Cl)cc1Cl)c1ccccn1	5.3*	6.4*	15.6*	0.5	-1.2	18.5*	7.2*	15.3*	0.9
OCCN1CCN(c2cnc(-c3ccsc3)cn2)CC1	5.9*	5.2	17.2*	0.6	.	10.0*	6.2*	13.3*	0.6
O=C(CN1C(=O)NC2(CCCC2)C1=O)NCCN1C(=O)S/C(=C\c2ccccc2F)C1=O	1.3	1.0	1.6	-0.2	0.5	.	.	.	.
Clc1ccc(-c2csc(NCC3CCCO3)n2)cc1 (stereo not given)	5.1*	4.8	15.2*	0.9*	.	7.8*	4.3*	13.3*	0.7
CCCOc1ccc(C(=O)N2CCC(Oc3cccnc3)CC2)cc1	-1.1	-1.1	-1.8	-1.7	.	.	.	.	.
COc1ccc2c(c1OC)C(=O)OC2Nc1nc(-c2cc3cc([N+](=O)[O-])ccc3oc2=O)cs1 (stereo not given)	-0.4	-1.9	0.1	-0.7	-0.7	.	.	.	.
N#C/C(=N/Nc1ccc([N+](=O)[O-])cc1)C(=N)N1CCCCC1	5.5*	6.4*	19.8*	1.6*	8.1*	8.2*	3.2*	21.2*	0.7
Cc1ccc(Cn2ncc3c(NCCN(C)C)ncnc32)cc1	-0.3	-2.1	-0.8	-0.9	-0.5	.	.	.	.
SMILES	DAX1 inh-1	hcDAF12 agonist	hgDAF12 agonist	ssDAF12 agonist	DAX1 inh-2	DAX1 inh confirm	SF1 AF2mut Luc	hgDAF12 ag	LXR ag 2	others
O=C(/C=C1\OCc2ccccc21)c1ccccc1	5.6*	9.5*	19.4*	1.3*	.	7.2*	4.8*	17.1*	0.7	LXRb hcDAF ctr=0.9;hcDAF12 ag=10.8*
CC1CCCCN1C(=O)c1ccc(CNC(=O)c2cccc(Br)c2)cc1 (stereo not given)	-0.7	-1.5	0.7	0.3	.	.	.	.	.
O=C(c1cc2c(ccc3ccccc32)o1)N1CCCCC1	14.8*	6.8*	18.0*	1.2*	0.7	14.6*	8.7*	13.8*	0.8	LXRb hcDAF ctr=1.2;hcDAF12 ag=4.3
c1ccc2[nH]c(COCc3nc4ccccc4[nH]3)nc2c1	.	-2.2	0.8	-1.5	.	.	.	.	.
CC(C)Cc1ccc(-c2cc3nc(NCCCn4ccnc4)ccn3n2)cc1	5.5*	6.1*	15.4*	-0.6	.	7.6*	5.1*	11.2*	0.4
COC(=O)[C@@]12CCCCC=C1N(CCc1ccc(Cl)cc1)C(=O)[C@H]2CC(=O)NCC1CCCCC1	-1.2	-3.9	-0.2	-0.2	.	.	.	.	.
COc1ccc(/C=C2\Cc3ccccc3C2=O)cc1OC	0.0	-0.3	3.1	-1.0	0.6	.	.	.	.
CSc1ccccc1OCc1cc(C(=O)N(C)Cc2ccc(C)o2)no1	1.7	2.2	5.7	-1.2	0.7	.	.	.	.
O=C(Nc1nsc(-c2ccccc2)n1)c1cccs1	4.5*	2.9	14.7*	0.5	-0.3	7.9*	4.5*	15.8*	0.9
Cc1ccc(NC(=O)c2c(C)nc3ccccn23)cc1C	5.8*	0.7	13.8*	-1.3	5.6*	8.9*	6.1*	16.0*	0.5

High-throughput results from PubChem.
